A selection: hits, their analogues and other compounds. The true share with any hit is near 7.5%.
ELG1 genotox: inducers of genotoxicity in HEK293T ELG1-luciferase cells; Potency, µM (series often up to 46 µM), hits mostly activators; 1.3% of 330,000 active; HEK293T ELG1-luciferase reporter, luminescence, 16 h; AID 504466; further: nearly all actives have a fitted effect of over 60% in size
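HEK293T cells expressing luciferase-tagged ELG1 were treated with compound or DMSO for 16 hr at 37°C. Luciferase activity was then read after 30 min with ONE-Glo at room temperature; rising signal flags genetic stress.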
FLuc counter: inhibits or activates purified firefly luciferase, miR-21 counter-screen; P08659; purified FLuc, Km substrates, luminescence inhibition; Potency, µM (top dose mostly 57.5 µM), hits mostly inhibitors; 6.9% of 360,000 active; AID 588342; further: nearly all actives have a fitted effect of over 55% in size
Target sequence (P08659 whole entry, looked up): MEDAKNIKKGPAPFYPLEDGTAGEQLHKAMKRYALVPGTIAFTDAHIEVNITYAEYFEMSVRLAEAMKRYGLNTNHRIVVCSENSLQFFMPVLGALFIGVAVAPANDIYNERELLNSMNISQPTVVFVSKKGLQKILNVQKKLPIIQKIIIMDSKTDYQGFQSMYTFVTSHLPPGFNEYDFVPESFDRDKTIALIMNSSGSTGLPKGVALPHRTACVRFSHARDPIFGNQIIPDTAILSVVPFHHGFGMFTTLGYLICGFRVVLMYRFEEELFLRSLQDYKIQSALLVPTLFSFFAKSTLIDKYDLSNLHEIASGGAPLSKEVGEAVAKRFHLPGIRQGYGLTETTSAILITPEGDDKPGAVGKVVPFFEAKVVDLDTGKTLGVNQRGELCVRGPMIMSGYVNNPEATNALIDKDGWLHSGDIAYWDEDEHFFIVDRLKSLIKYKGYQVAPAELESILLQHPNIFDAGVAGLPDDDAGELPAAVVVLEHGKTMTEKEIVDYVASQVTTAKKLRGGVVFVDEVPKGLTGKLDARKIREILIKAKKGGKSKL
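Biochemical qHTS of compounds, final roughly 60 µM downward over six points, against 10 nM purified firefly luciferase using Km concentrations of substrates (10 uM D-luciferin, 10 uM ATP) in Tris acetate pH 7.5 buffer; luminescence output.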
Rab9 promoter act: activates the Rab9 promoter; Huh7 Rab9 promoter-luciferase reporter, luminescence, 24 h; Potency, µM (series often up to 9.22 µM), actives largely listed as activators; 2.8% of 320,000 active; AID 485297; further: nearly all actives have a fitted effect of over 60% in size
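Huh7 cells stably carrying a Rab9 promoter-luciferase reporter, 1500 cells per well in OP-MEM I with 10% FBS, treated with compound 24 hours at 37C. Luciferase activity read by luminescence after 10 minutes with Amplite reagent.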
NPC1 prom act: activators of NPC1 promoter. Huh7 NPC1 promoter luciferase reporter, 24 h. Potency, µM (doses to about 9.22 µM), most hits filed as activators. 2.4% of 320,000 active; further: nearly all actives have a fitted effect of over 60% in size
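Luminescence read-out of NPC1 promoter-driven luciferase in stably transfected Huh7 cells; compounds delivered in DMSO and left 24 h at 37C, 5% CO2, qHTS titration format.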
SMN2 splice up: increases expression of the SMN2 splice variant; HEK293 SMN2-luciferase splicing reporter, luminescence, 30-36 h; Potency, µM (doses to about 46.1 µM), most hits filed as activators; 2.8% of 210,000 active; AID 1458; further: nearly all actives have a fitted effect of over 55% in size
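HEK293 cells carry an SMN2 minigene-luciferase reporter in which exon 7 inclusion puts luciferase in frame. Cells were seeded at 2000 cells/well, attached for 10-12 hours, then exposed to compounds for 30-36 hours at 37C before ONE-Glo luminescence.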
Numbers stand for hits. The call rests on the fitted dose curve; in most records, active means well fitted curve in the direction sought with a large enough effect; inconclusive means small, poorly fitted or top-dose-only effect, or another doubt; inactive means no such curve, though single readings can be large; an effect the other way counts as inactive or inconclusive.

Screening COc1ccc(-n2nc(C(=O)NCC(=O)N3CCN(c4ccccc4OC)CC3)c3ccccc3c2=O)cc1OC returned ELG1 genotox inactive, FLuc counter 3.8µM, Rab9 promoter act inactive and NPC1 prom act inactive.
CC(=O)Nc1ccc2nc(C3CC3)n(Cc3ccc(Cl)cc3)c(=O)c2c1 was read as ELG1 genotox inconclusive, FLuc counter 21.3µM, Rab9 promoter act 3.55µM, NPC1 prom act 3.55µM and SMN2 splice up 10µM.
CNC(=O)COc1ccc(Cl)c2cccnc12 was read as ELG1 genotox inconclusive, FLuc counter inactive, Rab9 promoter act inactive, NPC1 prom act inactive and SMN2 splice up inactive.
Screening Cc1ccc(-n2cnc3cc(NCc4cccs4)ccc32)cc1 returned ELG1 genotox 9.2µM, FLuc counter 10.7µM, Rab9 promoter act inconclusive, NPC1 prom act inconclusive and SMN2 splice up inactive.
For Cc1ncc(CN2CCN(C3CCCC3)C(CCO)C2)s1 (centres undefined) the results were ELG1 genotox inactive, FLuc counter inactive, Rab9 promoter act inactive and NPC1 prom act inactive.
`O=C(CN1C(=O)C2CC=CCC2C1=O)Nc1cc(C(F)(F)F)ccc1N1CCCC1` (centres undefined) gave ELG1 genotox inactive, FLuc counter inactive, Rab9 promoter act inactive and NPC1 prom act inactive.
`O=C(COC(=O)c1c2c(nc3ccccc13)CCN(Cc1ccccc1)C2)Nc1c(F)cccc1F` gave ELG1 genotox inactive, FLuc counter inconclusive, Rab9 promoter act inactive, NPC1 prom act inactive and SMN2 splice up inactive.
`Cc1ccc2c(Cl)c(C)c(N3CCCC3)nc2n1` gave ELG1 genotox inactive, FLuc counter 17µM, Rab9 promoter act inactive, NPC1 prom act inactive and SMN2 splice up inactive.
COc1ccc(/C=C2\SC(=S)N(C(C)C(=O)NC3C=CS(=O)(=O)C3)C2=O)cc1 (centres undefined) was read as ELG1 genotox inactive, FLuc counter 17µM, Rab9 promoter act inactive and NPC1 prom act inactive.
Cc1nc2n[nH]c(N)c2c2c1CCCC2 was read as ELG1 genotox inactive, FLuc counter inactive, Rab9 promoter act inactive and NPC1 prom act inactive.
COc1ccc(-n2nc(C(=O)NCC(=O)N3CCN(c4ccc(F)cc4)CC3)c3ccccc3c2=O)c(OC)c1 was read as ELG1 genotox inactive, FLuc counter 1.7µM, Rab9 promoter act inactive and NPC1 prom act inactive.
COCCCNC(=O)CCn1c(=O)c2ccccc2n(CC(=O)Nc2ccc(C)cc2C)c1=O was read as ELG1 genotox inactive, FLuc counter inactive, Rab9 promoter act inactive, NPC1 prom act inactive and SMN2 splice up inactive.
For c1ccc(Cn2nnnc2CN2CCCC2)cc1 the results were ELG1 genotox inactive, FLuc counter inactive, Rab9 promoter act inactive, NPC1 prom act inactive and SMN2 splice up inactive.
Cc1nc(N2CCN(c3ccccc3)CC2)nc2c1C(=O)CCC2 was read as ELG1 genotox inactive, FLuc counter inactive, Rab9 promoter act inactive, NPC1 prom act inactive and SMN2 splice up inactive.
O=C(NCc1ccccc1)C1=C[C@H](c2ccc3c(c2)OCO3)C[C@H](OCCCCO)O1 was read as ELG1 genotox inactive, FLuc counter inactive, Rab9 promoter act inactive and NPC1 prom act inactive.
`CN(C)c1ccc(/C=C/C(=O)c2ccc3c(c2)OCO3)cc1` gave ELG1 genotox inconclusive, FLuc counter 2.7µM, Rab9 promoter act inconclusive and NPC1 prom act inconclusive.
CCCCCCc1c(C)c2c(cc(C)c3c(C)c(C)oc32)oc1=O was read as FLuc counter inactive and SMN2 splice up inactive.
For Cc1ccc(/C(O)=C/C(=O)C(=O)NC23CC4CC(CC(C4)C2)C3)cc1 the results were ELG1 genotox inactive, FLuc counter 17µM, Rab9 promoter act 3.2µM and NPC1 prom act inconclusive.
`O=C(c1ccc2c(c1)OCO2)N1CCN(c2ccccc2)CC1` gave ELG1 genotox inactive, FLuc counter inactive, Rab9 promoter act inactive, NPC1 prom act inactive and SMN2 splice up inactive.
Cc1c(C#N)c(NC(=O)C(C)C)n(Cc2ccccc2)c1C was read as ELG1 genotox inactive, FLuc counter inactive, Rab9 promoter act inactive, NPC1 prom act inactive and SMN2 splice up inactive.
For O=C(Nc1ccc2c(c1)CCCN2C(=O)c1cccs1)c1cccc(F)c1 the results were ELG1 genotox inactive, FLuc counter inconclusive, Rab9 promoter act inactive and NPC1 prom act inactive.
CNc1oc(-c2cccs2)nc1C#N was read as ELG1 genotox inactive, FLuc counter inactive, Rab9 promoter act inactive, NPC1 prom act inactive and SMN2 splice up inactive.
For COc1ccc(-c2csc(NC(=O)c3ccoc3C)n2)cc1 the results were ELG1 genotox inconclusive, FLuc counter 12µM, Rab9 promoter act inconclusive, NPC1 prom act inconclusive and SMN2 splice up inactive.
Cc1c(/C=C/C(=O)c2ccccc2O)cnn1C was read as ELG1 genotox inconclusive, FLuc counter 1.35µM, Rab9 promoter act 2.51µM, NPC1 prom act 3.55µM and SMN2 splice up 15.8µM.
COCCN(C(=O)COC(=O)C1(c2ccccc2)CC1)c1c(N)n(CC(C)C)c(=O)[nH]c1=O was read as ELG1 genotox inactive, FLuc counter inactive, Rab9 promoter act inactive and NPC1 prom act inactive.
Screening CSc1ccc(/C=N/NC(=O)c2cc(O)cc(O)c2)cc1 returned ELG1 genotox inconclusive, FLuc counter 9.5µM, Rab9 promoter act inconclusive, NPC1 prom act inconclusive and SMN2 splice up inconclusive.
Screening Cc1cccc(-n2c(Cc3cc(=O)[nH]c(=O)[nH]3)nnc2SCC(=O)N2CCc3ccccc32)c1 returned ELG1 genotox inactive, FLuc counter inactive, Rab9 promoter act inactive and NPC1 prom act inactive.
Screening O=C(C1CCC1)N1CCCc2cc(S(=O)(=O)N3CCN(c4cccc(Cl)c4)CC3)ccc21 returned FLuc counter inactive.
`O=C(O)c1cccnc1SCc1cn2cc(Br)ccc2n1` gave ELG1 genotox inactive, FLuc counter 24µM, Rab9 promoter act inactive, NPC1 prom act inactive and SMN2 splice up inactive.
`Cc1csc2nc(CCNS(=O)(=O)c3cccs3)cn12` gave ELG1 genotox 21µM, FLuc counter 24µM, Rab9 promoter act inconclusive, NPC1 prom act inconclusive and SMN2 splice up inactive.
Screening Clc1ccc(OCCCn2ccnc2)c(Br)c1 returned ELG1 genotox inactive, FLuc counter 19µM, Rab9 promoter act inactive, NPC1 prom act inactive and SMN2 splice up inactive.
Screening CC(C)Oc1ccc(CNC(=O)c2ccc3nc(C(C)C)oc3c2)cc1 returned FLuc counter inactive.
c1ccc([C@H]2CN3C(=N2)Sc2ccccc23)cc1 was read as ELG1 genotox inconclusive, FLuc counter 0.48µM, Rab9 promoter act inactive and NPC1 prom act inconclusive.
Screening CC(C)(C)Nc1ncnc2c1cnn2-c1ccccc1 returned ELG1 genotox 1µM, FLuc counter 1.5µM, Rab9 promoter act 0.4µM, NPC1 prom act 0.35µM and SMN2 splice up 2µM.
Screening Cc1cccc(OCCSc2nnc(-c3cccs3)o2)c1 returned FLuc counter inactive.
Screening COC(=O)c1cn(NC(=O)C2CCCCC2)c(=O)c2ccccc12 returned ELG1 genotox inactive, FLuc counter inactive, Rab9 promoter act 6.3µM, NPC1 prom act inactive and SMN2 splice up inactive.
`O=C(Nc1ccccc1)c1ccc(-c2ccc(F)cc2)s1` gave ELG1 genotox 7.3µM, FLuc counter inconclusive, Rab9 promoter act inconclusive, NPC1 prom act inconclusive and SMN2 splice up inconclusive.

Assay outcomes: PubChem, National Center for Advancing Translational Sciences (NCATS)
